In PubChem BioAssay (NCI):
This is part of a sample that, as a whole, favours compounds with a hit. Of some 79,000 tested, about 15% had one in any assay. Active and inactive are the calls of the source. No stated cut-off is given here; in the data, active means growth inhibition above about 70%; inactive means the rest.

Assays:
[1] = NCI Yeast Anticancer Drug Screen. Data for the rad52 strain (AID 147);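 further: 0% = growth of vehicle-treated control cultures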; settings: S. cerevisiae rad52 mutant growth inhibition, hits give high values
Method in brief: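 Vehicle-treated cultures served as the reference for growth inhibition of compound-exposed yeast bearing a DNA repair mutation.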

[2] = NCI Yeast Anticancer Drug Screen. Data for the wt1 strain (AID 149);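 further: 0% = growth of vehicle-treated wt1 cultures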; settings: S. cerevisiae wt1 strain (SPY 50644) growth inhibition, hits give high values
Method in brief: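 wt1 strain grown with compound or vehicle; inhibition taken from the growth difference.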

[3] = NCI Yeast Anticancer Drug Screen. Data for the rad50EPP+ strain (AID 151);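 further: 0% = growth of vehicle-treated control cultures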; settings: S. cerevisiae rad50 mutant strain, hits give high values
Method in brief: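 In this screen, rad50EPP+ yeast were exposed to compounds. Growth inhibition was scored against vehicle-treated controls.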

[4] = NCI Yeast Anticancer Drug Screen. Data for the mgt1 strain (AID 153); settings: S. cerevisiae mgt1 mutant growth inhibition, hits give high values
Method in brief: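 mgt1 strain exposed; growth vs vehicle control recorded as inhibition.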

[5] = NCI Yeast Anticancer Drug Screen. Data for the rad50 strain (AID 155);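 further: 0% = growth of vehicle-only cultures of the same strain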; settings: S. cerevisiae rad50 strain growth inhibition, hits give high values
Method in brief: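 DNA repair mutant yeast, compound exposure, growth read-out; inhibition is taken relative to vehicle.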

[6] = NCI Yeast Anticancer Drug Screen. Data for the mec2-1 strain (AID 157); settings: S. cerevisiae mec2-1 strain, hits give high values
Method in brief: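 Vehicle-treated cultures served as reference for growth inhibition of compound-exposed mec2-1 yeast.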

[7] = NCI Yeast Anticancer Drug Screen. Data for the rad14 strain (AID 159);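 further: 0% = growth of vehicle-treated control cultures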; settings: S. cerevisiae rad14 strain growth inhibition, hits give high values
Method in brief: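 DNA repair-defective yeast, compound-exposed; % growth inhibition derived by comparison with vehicle-treated controls.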

[8] = NCI Yeast Anticancer Drug Screen. Data for the sgs1 mgt1 strain (AID 161);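 further: 0% = growth of cultures given vehicle only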; settings: S. cerevisiae sgs1 mgt1 strain, hits give high values
Method in brief: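 Mutant yeast exposed to compound; growth scored against vehicle-only wells.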

[9] = NCI Yeast Anticancer Drug Screen. Data for the cln2 rad14 strain (AID 165);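 further: 0% = growth equal to vehicle treated cultures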; settings: S. cerevisiae cln2 rad14 strain, hits give high values
Method in brief: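 Each compound was tested on cln2 rad14 yeast. Inhibition of growth was calculated against vehicle-exposed controls.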

[10] = NCI Yeast Anticancer Drug Screen. Data for the bub3 strain (AID 167); settings: S. cerevisiae bub3 mutant strain, hits give high values
Method in brief: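 In this screen, a yeast mutant lacking normal mitotic checkpoint function is challenged with compound. Relative growth versus vehicle gives the inhibition value.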

[11] = NCI Yeast Anticancer Drug Screen. Data for the wt2 strain (AID 169);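 further: 0% = growth of vehicle-treated yeast cultures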; settings: S. cerevisiae wt2 strain growth inhibition, hits give high values
Method in brief: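 Inhibition of yeast growth was determined after compound treatment, normalised to controls receiving only vehicle.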

[12] = NCI Yeast Anticancer Drug Screen. Data for the mlh1 strain (AID 171);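 further: 0% = growth of vehicle-treated control cultures of the same strain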; settings: S. cerevisiae mlh1 strain growth inhibition, hits give high values
Method in brief: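 Vehicle-normalised growth inhibition of a repair- or checkpoint-altered yeast strain following compound treatment.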

[13] = NCI Yeast Anticancer Drug Screen. Data for the sgs1 strain (AID 173);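 further: 0% = growth of vehicle-only control cultures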; settings: S. cerevisiae sgs1 mutant, hits give high values
Method in brief: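 Screen format: yeast with repair or checkpoint alterations, compound exposure, growth read relative to vehicle.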

[14] = NCI Yeast Anticancer Drug Screen. Data for the mlh1 rad18 strain (AID 175); settings: S. cerevisiae mlh1 rad18 strain growth inhibition, hits give high values
Method in brief: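 Vehicle-treated cultures served as the reference for growth inhibition in a yeast strain carrying DNA damage repair alterations exposed to each compound.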

[15] = at 5.0 µM (retest, dose inferred, filed as 0.5)
[16] = at 50.0 µM (retest, dose inferred, filed as 5.0)

Measured: growth inhibition

Cc1ccc(S(=O)(=O)N/N=C/C(Br)=C(/Br)C(=O)O)cc1
inactive: [1]; at 1.2 µM 31% | [1]; at 3.7 µM 59% | [2]; at 1.2 µM 29% | [2]; at 3.7 µM 28% | [2]; at 11.0 µM 43% | [2]; at 100.0 µM 41% | [3]; at 1.2 µM 28% | [3]; at 3.7 µM 46% | [4]; at 1.2 µM 35% | [4]; at 3.7 µM 48% | [5]; at 1.2 µM 41% | [5]; at 3.7 µM 61% | [5]; [15] 38% | [5]; at 50.0 µM 57.8% | [6]; at 1.2 µM 20% | [6]; at 3.7 µM 35% | [6]; [15] -11% | [6]; at 11.0 µM 57% | [6]; [16] 10% | [6]; at 50.0 µM 43.8% | [7]; at 1.2 µM 14% | [7]; at 3.7 µM 28% | [7]; at 11.0 µM 50% | [8]; [15] 1% | [8]; [16] 43% | [8]; at 50.0 µM 62.8% | [9]; [15] 24% | [9]; [16] 42% | [9]; at 50.0 µM 25.2% | [10]; at 1.2 µM -5% | [10]; at 3.7 µM 1% | [10]; [15] -27% | [10]; at 11.0 µM 49% | [10]; [16] 37% | [10]; at 50.0 µM 64.2% | [11]; at 1.2 µM -3% | [11]; at 3.7 µM 10% | [11]; at 11.0 µM 48% | [12]; at 1.2 µM 35% | [12]; at 3.7 µM 48% | [13]; at 1.2 µM 28% | [13]; at 3.7 µM 38% | [13]; at 11.0 µM 56% | [14]; [15] 25% | [14]; [16] 69%
active: [1]; at 11.0 µM 86% | [1]; at 33.0 µM 95% | [1]; at 100.0 µM 89% | [2]; at 33.0 µM 91% | [3]; at 11.0 µM 80% | [3]; at 33.0 µM 96% | [3]; at 100.0 µM 82% | [4]; at 11.0 µM 79% | [4]; at 33.0 µM 98% | [4]; at 100.0 µM 89% | [5]; at 11.0 µM 86% | [5]; at 33.0 µM 97% | [5]; [16] 79% | [5]; at 100.0 µM 95% | [6]; at 33.0 µM 96% | [6]; at 100.0 µM 70% | [7]; at 33.0 µM 97% | [7]; at 100.0 µM 95% | [10]; at 33.0 µM 93% | [10]; at 100.0 µM 82% | [11]; at 33.0 µM 99% | [11]; at 100.0 µM 98% | [12]; at 11.0 µM 79% | [12]; at 33.0 µM 98% | [12]; at 100.0 µM 89% | [13]; at 33.0 µM 95% | [13]; at 100.0 µM 77% | [14]; at 50.0 µM 91.9%
